Data on 26 compounds can be found in PubChem BioAssay AID1259422 (The Scripps Research Institute Molecular Screening Center, 2018).

Several values for one entry are separate records, joined by “and”; a condition that tells them apart may be missing. Identical values can stand only once. Hit rate of the full screen: of about 640,000 compounds, about 9,300 (1.5%) were called active. Cut-off read from the data, not from the text of the source: active = inhibition above about 32%; inactive = the rest. For the sample, actives were picked, then their nearest neighbours and some compounds at random.

The experiment is described as follows: TEAD-YAP interaction inhibition, primary screen, TEAD-YAP interaction inhibitor project, luminescence, HEK-TIYL cells (AID 1259422).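 Note: 0% = median of test compound wells and 100% = reference inhibitor wells.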 The settings on record: TEAD-Gal4/YAP UAS-luciferase luminescence, at 9.12 µM, active compounds read high.
What is called inhibition is the relative decrease from the control value, in per cent. As for `CC1CN(Cc2cccc3ncccc23)Cc2ccccc2O1` (stereo unspecified), the inhibition is -3.29% (inactive).
The same measure for `Cc1ccc(Nc2nc(N/N=C/c3ccccc3O)nc(N3CCOCC3)n2)cc1Cl`: -11% (inactive); for `CCOC(=O)c1cccc(NC(=O)COc2ccccc2Br)c1`: 54.5% (active).
Next, `CC(C)Cn1c(C2CC(=O)N(c3ccccc3)C2)nc2ccccc21` (stereo unspecified): 3.79% (inactive).
For the compound `Cc1cc(C(=O)N2CCOCC2)c2ccccc2n1`, the inhibition is 6.26% (inactive).
`Cc1cc(C)c(NC(=O)c2c(Cl)nc(C)c(Cl)c2C)c(C)c1`: the inhibition was -2.91% (inactive).
Next, `Cc1cc2nc(-c3ccc(NC(=O)c4cc5ccccc5o4)cc3)oc2cc1C`: -23.6% (inactive).
As for `CCOc1ccccc1OCC(=O)OCc1ccccc1`, the inhibition is 2.74% (inactive).
Next, `COc1cccc(/C=N/N2CCN(Cc3ccc(C)cc3)CC2)c1`: -0.53% (inactive).
The same measure for `CCCCNc1cc(-c2cccc(OC)c2)ncn1`: 64.6% (active).
The same measure for `COc1ccc(-n2cc(C(=O)N3CCN(c4cccc(Cl)c4)CC3)c3ccccc3c2=O)cc1`: 0.04% (inactive).
On to `Cc1cc(=O)oc2c(/C=N\NC(=O)c3ccc(Br)cc3)c(O)ccc12`, for which the inhibition was 5.44% (inactive).
The same measure for `COC(=O)c1cnn2c(C(F)(F)F)cc(-c3ccc(Br)cc3)nc12`: 13.7% (inactive); for `Cc1ccc(N=C2NC(=O)/C(=C\c3ccc(-c4ccccc4[N+](=O)[O-])o3)S2)c(C)c1`: -2.23% (inactive); for `COc1cccc2cc(C(=O)Nc3cccc4ccccc34)c(=N)oc12`: -5.43% (inactive).
As to `CC(=O)Nc1ccc(-c2nc(-c3ccccc3)c3cc(C)ccc3n2)cc1`, the inhibition is 7.4% (inactive).
Next, `c1cn(-c2ccc(Nc3nc4ncnc(NC5CC5)c4[nH]3)cc2)cn1`: 45.5% (active); `OC(CN1CCN(c2ccccc2F)CC1)Cn1nnnc1-c1ccccc1` (stereo unspecified): 2.32% (inactive); `COc1cc(NS(=O)(=O)c2ccc3ccccc3c2)c2ncccc2c1`: 38.5% (active).
The same measure for `Cc1ccc(N(CC(=O)O)C2SC(=O)N(c3ccccc3)C2=O)cc1` (stereo unspecified): -28.6% (inactive).
Next, `Cc1cc(C)nc(/N=C(\N)Nc2ccc(Br)cc2)n1`: 1.37% (inactive) and -0.43% (inactive); `COc1ccc2nc(NC(=O)CN3C(=S)NC(C)(C)CC3C)sc2c1` (stereo unspecified): 3.44% (inactive); `CN1CCN(c2ncn(-c3ccc(Nc4nccc(-c5ccc(NS(C)(=O)=O)cc5)n4)cc3)n2)CC1`: -0.18% (inactive).
Regarding `CONC(=O)c1ccc(C(=O)c2cc(OC)ccc2OC)cc1`, the inhibition is 35.8% (active).
The same measure for `C/C(CC(=O)NC1CCCCC1)=N\NC(=O)c1ccncc1`: 2.69% (inactive); for `Cn1cc(S(=O)(=O)O)cc1-c1nc2ccccc2n1C`: 9.5% (inactive).
